Measured values reported in the antibiotic and cytotoxicity screens of Wong et al. (2023).
Hit rate of the full screen: of about 39,000 compounds, about 1,500 (3.8%) were called active. This is one part of a sample in which actives are shown more often than they occur.

tested on: HSkMC (human skeletal muscle cells); assay: cytotoxicity call (relative viability < 0.9); settings: 10 µM

Structure (SMILES)	cytotoxicity call
CC(C)=CCCC(C)=CCO	inactive
COc1ccc(NC(=O)N(C)C[C@H]2OCCCC[C@H](C)Oc3ccc(NC(=O)c4ccncc4)cc3C(=O)N([C@H](C)CO)C[C@@H]2C)cc1	inactive
C[C@@H]1CN([C@@H](C)CO)C(=O)Cc2cc(NS(=O)(=O)c3ccc(Cl)cc3)ccc2O[C@H]1CN(C)Cc1ccc(C(F)(F)F)cc1	inactive
C[C@H]1CN([C@@H](C)CO)C(=O)c2cc(NC(=O)Nc3ccc(C(F)(F)F)cc3)ccc2O[C@H]1CN(C)Cc1ccc(C(=O)Nc2ccccc2N)cc1	active
COc1ccc(S(=O)(=O)Nc2ccc3c(c2)OC[C@@H](C)N(C)C[C@@H](C)[C@H](OC)CN(C)C3=O)cc1	inactive
COc1ccc(S(=O)(=O)Nc2ccc3c(c2)C(=O)N([C@H](C)CO)C[C@H](C)[C@@H](CN(C)C(=O)NC(C)C)O3)cc1	inactive
C[C@H]1CN([C@@H](C)CO)C(=O)c2cccc(NC(=O)Nc3cccc4ccccc34)c2O[C@H]1CN(C)C(=O)Nc1ccccc1	inactive
COc1ccc(S(=O)(=O)Nc2ccc3c(c2)CC(=O)N([C@H](C)CO)C[C@@H](C)[C@@H](CN(C)Cc2ccc(Cl)c(Cl)c2)O3)cc1	active
C[C@H](CO)N1C[C@H](C)[C@@H](CN(C)Cc2ccc(Oc3ccccc3)cc2)Oc2cc(-c3ccncc3)ccc2S1(=O)=O	inactive
C[C@@H]1CN([C@H](C)CO)C(=O)c2cccc(NC(=O)Nc3ccccc3)c2O[C@@H]1CN(C)Cc1ccc(-c2ccccc2)cc1	inactive
O=C(C[C@H]1C[C@@H]2c3cc(NC(=O)Nc4ccccc4F)ccc3O[C@@H]2[C@H](CO)O1)NCc1ccc(Oc2ccccc2)cc1	active
CN(C)CCCNC(=O)C[C@@H]1C=C[C@@H](NC(=O)Cc2cccnc2)[C@@H](CO)O1	inactive
C[C@@H]1CN([C@H](C)CO)C(=O)Cc2cc(NC(=O)Nc3ccccc3)ccc2O[C@@H]1CN(C)Cc1ccc(Oc2ccccc2)cc1	active
CC(C)C#Cc1cnc2c(c1)C(=O)N([C@@H](C)CO)C[C@H](C)[C@H](CN(C)C(=O)c1ccc3c(c1)OCO3)O2	inactive
Cc1coc2c1C(=O)C(=O)c1c-2ccc2c1CCCC2(C)C	active
C[C@H]1CN([C@@H](C)CO)C(=O)c2cccc(NC(=O)NC3CCCCC3)c2O[C@H]1CN(C)C(=O)Nc1ccc(C(F)(F)F)cc1	active
C[C@H]1CN([C@@H](C)CO)C(=O)c2cccc(NC(=O)c3nc4ccccc4s3)c2O[C@H]1CN(C)S(C)(=O)=O	inactive
Cc1ccc(S(=O)(=O)N(C)C[C@@H]2Oc3ccc(NC(=O)Nc4ccc(C(F)(F)F)cc4)cc3C(=O)N([C@@H](C)CO)C[C@H]2C)cc1	inactive
Cc1noc(C)c1NC(=O)N(C)C[C@H]1Oc2ccc(NS(C)(=O)=O)cc2CC(=O)N([C@H](C)CO)C[C@@H]1C	inactive
COc1oc(C(=O)NC2CCCCC2)c(-c2ccc(Cl)cc2)c1S(=O)(=O)c1ccc2c(c1)OCCO2	inactive
CC(=O)OC1CC(C)(C)C(=C=C/C(C)=C/C=C/C(C)=C/C=C/C=C(C)/C=C/C=C(\C)C(=O)CC23OC2(C)CC(O)CC3(C)C)C(C)(O)C1 (stereo not drawn)	inactive
CC(C)NC(=O)N(C)C[C@@H]1Oc2ccc(NC(=O)CCN3CCOCC3)cc2CC(=O)N([C@@H](C)CO)C[C@@H]1C	inactive
C[C@H](CO)N1C[C@H](C)[C@@H](CN(C)Cc2ccc(-c3ccccc3)cc2)Oc2ccc(NC(=O)Cc3cn(C)c4ccccc34)cc2C1=O	inactive

Structure (SMILES)	cytotoxicity call
Nc1ccc2c(c1)nc(CO)n2CCO	inactive
Cc1ccc(S(=O)(=O)N(C)C[C@@H]2Oc3ccc(NS(=O)(=O)c4cccs4)cc3CC(=O)N([C@@H](C)CO)C[C@H]2C)cc1	inactive
C[C@H](CO)N1C[C@H](C)[C@@H](CN(C)Cc2ccc(Cl)c(Cl)c2)Oc2c(NC(=O)Nc3cccc4ccccc34)cccc2C1=O	active
COCC(=O)N1C[C@@H](C)[C@H](OC)CN(C)C(=O)c2cc(NC(=O)c3ccc(OC)cc3)ccc2OC[C@H]1C	inactive
C[C@H]1CN([C@@H](C)CO)C(=O)Cc2cc(NC(=O)Nc3ccccc3)ccc2O[C@H]1CN(C)Cc1ccc(Oc2ccccc2)cc1	active
Cc1noc(C)c1NC(=O)N(C)C[C@H]1Oc2ccc(NC(=O)Nc3ccc(C(F)(F)F)cc3)cc2C(=O)N([C@H](C)CO)C[C@@H]1C	inactive
O=C(C[C@H]1CC[C@@H]2[C@H](COC[C@H](O)CN2S(=O)(=O)c2ccc(Cl)cc2)O1)NCCN1CCCCC1	inactive
CC(C)CC(=O)Nc1cncc(-c2ccc3[nH]nc(-c4nc5cncc(-c6cccc(F)c6)c5[nH]4)c3c2)c1	active
CNC[C@H]1OCCCC[C@H](C)Oc2ccc(NC(=O)CCCN(C)C)cc2C(=O)N([C@H](C)CO)C[C@@H]1C	inactive
CCOC(=O)CN1CCN(C=O)CC1	inactive
C[C@H]1CN([C@@H](C)CO)C(=O)Cc2cc(NC(=O)Nc3ccc4c(c3)OCO4)ccc2O[C@@H]1CN(C)Cc1ccc(Oc2ccccc2)cc1	inactive
C[C@H](NC(=O)C[C@@H]1C[C@@H]2c3cc(NC(=O)Nc4ccc(C(F)(F)F)cc4)ccc3O[C@@H]2[C@@H](CO)O1)c1ccccc1	inactive
Cc1ccc(S(=O)(=O)Nc2ccc3c(c2)CC(=O)N([C@H](C)CO)C[C@H](C)[C@@H](CN(C)Cc2ccc(Cl)c(Cl)c2)O3)cc1	inactive
C[C@H]1CN([C@@H](C)CO)C(=O)c2cc(NC(=O)Nc3ccc(F)cc3)ccc2O[C@@H]1CN(C)Cc1ccc(Oc2ccccc2)cc1	inactive
C[C@@H](C(=O)N(C)C[C@H]1OCc2ccccc2-c2c(n(C)c3ccccc23)C(=O)N([C@@H](C)CO)C[C@@H]1C)c1ccccc1	inactive
COc1ccc(CN(C)C[C@H]2OCCCC[C@H](C)Oc3ccc(NC(=O)Nc4cccc5ccccc45)cc3C(=O)N([C@@H](C)CO)C[C@H]2C)cc1	inactive
CO[C@@H]1CN(C)C(=O)c2cc(NS(=O)(=O)CC(F)(F)F)ccc2OC[C@H](C)N(C(=O)NC(C)C)C[C@H]1C	inactive
Cc1ccc(S(=O)(=O)Nc2cccc3c2O[C@H](CN(C)C(=O)Nc2cccc4ccccc24)[C@@H](C)CN([C@H](C)CO)C3=O)cc1	inactive
COc1ccc(NC(=O)N(C)C[C@H]2Oc3ccc(NS(=O)(=O)c4c(C)noc4C)cc3C(=O)N([C@H](C)CO)C[C@H]2C)cc1	inactive
O=C(C[C@@H]1CC=CC[C@H](NC(=O)OCC2c3ccccc3-c3ccccc32)C(=O)OC[C@H](Cc2ccccc2)NC1=O)N[C@H](CO)Cc1ccccc1	inactive
Cc1ccc(S[C@]2(C(=O)NCc3ccccc3)CC(=O)N(Cc3cc(C(F)(F)F)cc(C(F)(F)F)c3)[C@@H]2c2ccc(CO)cc2)cc1	inactive
O=C(CN1CCOCC1)NCC[C@@H]1CC[C@H](NC(=O)Cc2ccccn2)[C@@H](CO)O1	inactive
C[C@H]1CN([C@@H](C)CO)C(=O)Cc2cc(NS(=O)(=O)c3ccccc3)ccc2O[C@@H]1CN(C)Cc1ccc(Cl)c(Cl)c1	inactive

Structure (SMILES)	cytotoxicity call
C[C@@H]1CCCCO[C@@H](CN(C)C(=O)NC2CCCCC2)[C@H](C)CN([C@H](C)CO)C(=O)c2cc(NC(=O)Cc3ccccc3)ccc2O1	inactive
CO[C@H](C(=O)N(C)C[C@@H]1OCc2ccccc2-c2c(n(C)c3ccccc23)C(=O)N([C@@H](C)CO)C[C@@H]1C)c1ccccc1	inactive
CC(=O)NC[C@H]1CN(c2ccc(N3CCN(C(=O)CO)CC3)c(F)c2)C(=O)O1	inactive
CN(C)c1ccc2c(=O)[nH][nH]c(=O)c2c1	inactive
O=C1CN(S(=O)(=O)Cc2ccccc2)C[C@@H]2[C@H](c3ccc(C#Cc4ccc(F)cc4)cc3)[C@@H](CO)N12	inactive
C[C@@H]1CCCCO[C@@H](CN(C)CC2CCCCC2)[C@H](C)CN([C@H](C)CO)C(=O)c2cc(NC(=O)Nc3ccc(C(F)(F)F)cc3)ccc2O1	active
CO[C@H]1O[C@H](CO)[C@@H](OC(=O)Nc2cccc(F)c2)[C@H](OC(=O)Nc2ccccc2-c2ccccc2)[C@@H]1OC(=O)Nc1ccccc1-c1ccccc1	active
COc1ccc(S(=O)(=O)N(C)C[C@@H]2Oc3ccc(NC(=O)Cc4ccccc4)cc3C(=O)N([C@@H](C)CO)C[C@@H]2C)cc1	inactive
Cc1noc(C)c1NC(=O)Nc1ccc2c(c1)CC(=O)N([C@@H](C)CO)C[C@H](C)[C@H](CN(C)S(=O)(=O)c1c(C)noc1C)O2	inactive
C[C@@H]1CN([C@@H](C)CO)C(=O)c2cc(NC(=O)Nc3ccc(C(F)(F)F)cc3)ccc2O[C@@H](C)CCCCO[C@@H]1CN(C)Cc1ccc2c(c1)OCO2	inactive
COc1ccc(NC(=O)Nc2cccc3c2O[C@@H](CN(C)S(C)(=O)=O)[C@@H](C)CN([C@H](C)CO)C3=O)cc1	inactive
C[C@H](CO)N1C[C@H](C)[C@@H](CN(C)Cc2ccc(Cl)c(Cl)c2)Oc2ccc(NC(=O)Nc3ccc(C(F)(F)F)cc3)cc2CC1=O	active
CNC[C@H]1Oc2c(NS(=O)(=O)c3cn(C)cn3)cccc2C(=O)N([C@H](C)CO)C[C@@H]1C	inactive
C[C@H](CO)N1C[C@H](C)[C@H](CN(C)S(=O)(=O)c2ccccc2)Oc2ccc(NC(=O)CCN3CCOCC3)cc2CC1=O	inactive
CC1(C)C(=O)C=CC2(C)C1CC(=O)C1(C)C2CCC2(C)C(c3ccoc3)OC(=O)C3OC321 (stereo not drawn)	inactive
O=C(C[C@@H]1C=C[C@@H](NS(=O)(=O)c2ccccc2F)[C@@H](CO)O1)NCCCN1CCOCC1	inactive
COc1ccc([C@H]([C@H](Cc2ccccc2)OC(C)=O)N(CC#C[C@@H](O)c2ccccc2)[C@@H](Cc2ccccc2)C(OC)OC)cc1	inactive
C[C@@H]1CCCCO[C@@H](CN(C)C(=O)NC2CCCCC2)[C@H](C)CN([C@@H](C)CO)C(=O)c2cc(NC(=O)Nc3ccc(C(F)(F)F)cc3)ccc2O1	inactive
CN1C(=O)c2cc(NC(=O)C3CCOCC3)ccc2OC[C@@H]2O[C@H](CC(=O)NCc3ccccc3F)CC[C@H]21	inactive
COCC(=O)N(C)C[C@H]1Oc2cc(C#Cc3cccnc3)ccc2S(=O)(=O)N([C@H](C)CO)C[C@H]1C	inactive
COc1ccc(S(=O)(=O)N[C@H]2C=C[C@@H](CC(=O)N3CCN(c4ccccc4)CC3)O[C@H]2CO)cc1	inactive
CC(C)C(N)C(=O)O (stereo not drawn)	inactive
